Hits are enriched below; roughly 21% of the tested compounds scored in any of these assays.
Shiga toxin inh: A qHTS for Small Molecule Inhibitors of Shiga Toxin; Vero cells, Shiga toxin protein synthesis inhibition reporter; inhibition, % at 38.7 µM; hit rate 9.2% among 290,000; in the data active means inhibition mostly above about 28%, no sharp cut-off; inactive means mostly below about 43%
Pf growth 48h: Primary qHTS for delayed death inhibitors of the malarial parasite plastid, 48 hour incubation | hit rate 5.9% among 310,000 | Potency, µM (highest dose often 28.7 µM), usual class: inhibitors | AID 504832, 2011 | P. falciparum luciferase growth in erythrocytes, 48 h; active means well fitted inhibition curve with a large enough effect; inconclusive means small, poorly fitted or top-dose-only effect, or another doubt; inactive means no such curve, though single readings can be large or run the other way
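Compounds are pin-transferred into medium, infected erythrocytes (2% hematocrit, 0.1% parasitemia final) are added, and plates sit one parasite generation at 37 C in 5% CO2. Detection reagent is then added and luminescence measured.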
Cycloheximide cs: Cycloheximide Counterscreen for Small Molecule Inhibitors of Shiga Toxin; cell reporter, cycloheximide protein synthesis inhibition counterscreen; max response, %; hit rate 12% among 300,000; AID 2314, 2010; in the data active means max response mostly above about 13%, no sharp cut-off; inactive means mostly below about 14%; further: read at 38.3 µM for the half of the compounds with a filed dose
Pf growth 96h: Primary qHTS for delayed death inhibitors of the malarial parasite plastid, 96 hour incubation; P. falciparum luciferase reporter growth, 96 h; Potency, µM (top dose mostly 28.7 µM), usual class: inhibitors; hit rate 6.9% among 320,000; AID 504834, 2011; active means well fitted inhibition curve with a large enough effect; inconclusive means small, poorly fitted or top-dose-only effect, or another doubt; inactive means no such curve, though single readings can be large or run the other way
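Two-generation exposure (96 h) targets delayed-death phenotype. Reporter parasites carrying integrated firefly luciferase, in red cells at 2% hematocrit and 0.05% parasitemia final, kept at 37 C, 5% CO2; luminescence loss indicates inhibition.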
NS1 function inh: qHTS Assay for Inhibitors of Influenza NS1 Protein Function; Potency, µM (series often up to 46.1 µM); hit rate 0.4% among 270,000; further: actives are rising curves; nearly all actives have a fitted effect of over 50% in size
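Read-out: OD600 growth recovery of NS1-expressing budding yeast. Cells grown overnight at 30C in -URA glucose medium, washed, resuspended and diluted 1:100 in 2% galactose assay medium, pH 6.0. Same strain lacking NS1 served as positive control.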
SARS PLpro yeast: qHTS of Yeast-based Assay for SARS-CoV PLP; AID 485353, 2010; hit rate 0.19% among 330,000; Potency, µM (highest dose often 32.9 µM), actives largely listed as activators; S. cerevisiae expressing SARS-CoV PLpro, growth rescue; further: nearly all actives have a fitted effect of over 55% in size
NS1 inh valid: Assay for Inhibitors of Influenza NS1 Protein Function: Hit Validation. shares compounds with NS1 function inh. influenza NS1 function cell assay, 15-point titration. activity change, negative = inhibition, % at 32.9 µM. 1,400 tested, under 10 active. AID 492980, 2010
Flu PR8 replic: Assay for Inhibitors of Influenza NS1 Protein Function: Influenza virus replication assay in MDCK cells infected with virus A/PR/8/34. shares compounds with NS1 function inh. MDCK infected influenza A/PR/8/34, virus titer TCID50; stronger effect = lower value. virus titer (log TCID50), log10 TCID50 at 5 µM. hit rate 30% among 95. AID 504647, 2011; call rule not given here
Of the large screens only hits and unclear results are named; the others gave an inactive call (follow-up assays come after a bar, where shown). Unless noted, the call rests on the fitted dose curve.

O=C(CCC(=O)N(CC(=O)NC1CCCCC1)Cc1cccs1)Nc1nccs1	NS1 function inh 6.31µM | NS1 inh valid inactive
c1ccc(-c2nnc(CN3CCCc4ccccc43)o2)cc1	Pf growth 48h inconclusive, Cycloheximide cs 16.3, NS1 function inh inconclusive (no result: Pf growth 96h) | NS1 inh valid inconclusive
CCN1CCN(CCCNC(=O)C2CCCN(c3nnc(-n4cccc4)s3)C2)CC1 (stereo not drawn)	Pf growth 96h inconclusive, NS1 function inh 5.01µM | NS1 inh valid inactive
CC(NS(=O)(=O)c1ccc2c(c1)c(=O)n(C)c(=O)n2C)C(=O)NC1CCCCC1 (stereo not drawn)	Pf growth 96h inconclusive
COc1ccc(Oc2cc(F)nc(N)n2)cc1	none
COc1ccc(NC(=O)CSc2nnc(-c3cccs3)n2-c2ccccc2)cc1	Pf growth 48h inconclusive, NS1 function inh 2.82µM | NS1 inh valid inactive
CCc1ccc(N2C(=O)NC(=O)/C(=C\C=C\c3ccco3)C2=O)cc1	Cycloheximide cs 21.9, NS1 function inh 11.2µM | NS1 inh valid inactive
Cc1cc(C(=O)COc2ccccc2C#N)c(C)n1C1CC1	Pf growth 48h inconclusive, Pf growth 96h inconclusive (no result: Shiga toxin inh, Cycloheximide cs, NS1 function inh)
COc1ccccc1/C=N/NC(=O)c1nnn(-c2nonc2N)c1-c1cccs1	NS1 function inh 2.24µM | NS1 inh valid inactive
COc1cc(/C=C2\SC(=S)N(Nc3ncc(C(F)(F)F)cc3Cl)C2=O)ccc1O	Cycloheximide cs 13.8, Pf growth 96h inconclusive, NS1 function inh 3.98µM (no result: Pf growth 48h) | NS1 inh valid inactive
O=C(OCC(=O)N1CCc2ccccc2C1)c1ccc(F)cc1Cl	none (no result: Shiga toxin inh, Pf growth 48h, Cycloheximide cs, Pf growth 96h, NS1 function inh)
CCCCNc1n[n+](C)c(-c2cccc(C)c2)s1	none
Clc1ccc(CCNc2nc3ccccc3n3nnnc23)cc1	none (no result: Pf growth 48h)
Cc1cc(C)c(-c2cc(NC(=O)COC(=O)c3ccc(CO)cc3)n(-c3ccccc3)n2)cc1C	Pf growth 48h inconclusive, Pf growth 96h inconclusive, NS1 function inh 11.2µM | NS1 inh valid inactive
COc1ccccc1-c1nnc(NC(=O)C(C)SC2=NCCS2)s1 (stereo not drawn)	Pf growth 96h inconclusive (no result: Pf growth 48h)
Cn1c(SCC(=O)c2ccccc2)nnc1-c1cccs1	Shiga toxin inh 86.3, Cycloheximide cs 25.3, NS1 function inh inconclusive | NS1 inh valid inactive
O=C(COC(=O)c1cc(-c2cccs2)nn1-c1ccccc1)Nc1ccc(Cl)c([N+](=O)[O-])c1	NS1 function inh 11.2µM | NS1 inh valid inactive
O=[N+]([O-])c1ccc(N2CCN(c3nc(-c4ccc(Cl)cc4)cs3)CC2)cc1	none (no result: Pf growth 48h)
O=C(/C=C/Nc1ccc(OC(F)(F)F)cc1)C(F)(F)F	none
COc1ccc(OC)c(-n2c(C)nc3cc(C(=O)O)ccc32)c1	NS1 function inh 14.1µM | NS1 inh valid inactive
COc1cc(/C=N/NC(=O)c2cc3ccccc3cc2O)ccc1OCCN1CCCCC1	Shiga toxin inh active, Pf growth 48h inconclusive, Cycloheximide cs 42.5, Pf growth 96h inconclusive, NS1 function inh 11.2µM | NS1 inh valid inactive
CCOCCCNS(=O)(=O)c1ccc(NC(=O)Cc2c(F)cccc2Cl)cc1	Pf growth 48h inconclusive, NS1 function inh inconclusive | NS1 inh valid inactive | Flu PR8 replic inactive
CCOP(=O)(OCC)C(CC)N1CCOCC1 (stereo not drawn)	none (no result: Pf growth 48h)
CCOC(=O)C1=C(C)Nc2sc(C(=O)c3ccc(C)cc3)c(N)c2C1c1ccc(C(=O)OC)cc1 (stereo not drawn)	Pf growth 48h 11.7µM, Pf growth 96h 5.22µM, NS1 function inh 10µM | NS1 inh valid inactive
O=C(O)CCCNC(=O)c1ccccn1	Pf growth 96h inconclusive
CCN(CC)c1nc2c3c(nc4c(c3c1C#N)CC(=O)N4c1ccc(Cl)cc1)NC(C)=N2	Pf growth 48h 16.5µM, Pf growth 96h 4.65µM, NS1 function inh 14.1µM | NS1 inh valid inactive
O=C(NCCSc1c(-c2ccccc2)[nH]c2ccccc12)c1cc2ccccc2oc1=O	NS1 function inh 11.2µM | NS1 inh valid inactive

Compound activity from PubChem.
